High-throughput results as filed in PubChem BioAssay.
Sm TGR inh = inhibitors of Schistosoma mansoni thioredoxin glutathione reductase | Q962Y6 | purified TGR, DTNB reduction, TNB absorbance 405 nm | Potency, µM (titrated, usually from 114 µM), inactives show at the top dose activity change, negative = inhibition, hits mostly inhibitors | hit rate 3% among 360,000; note: potency is the fitted concentration of half-maximal effect; nearly all actives have a fitted effect of over 60% in size
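First, TGR (20 nM dispensed) and NADPH were mixed with compound. Second, a 15 min room-temperature incubation followed. Third, further NADPH and then DTNB were added to start the reaction. Finally, TNB absorbance was monitored kinetically.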
Pf growth 96h = P. falciparum growth inhibition at 96 hours; P. falciparum luciferase reporter growth, 96 h; AID 504834; hit rate 6.9% among 320,000; Potency, µM (top dose mostly 28.7 µM), inactives show top-dose activity change, negative = inhibition, usual class: inhibitors; note: potency is the fitted concentration of half-maximal effect
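Luminescence readout: decreased luciferase signal marks inhibited growth of reporter-expressing P. falciparum in infected red cells (2% hematocrit, 0.05% parasitemia final), exposed to compound two generations (96 h, 37 C, 5% CO2).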
Pf growth 48h = P. falciparum growth inhibition at 48 hours (one generation); P. falciparum luciferase growth in erythrocytes, 48 h; Potency, µM (highest dose often 28.7 µM), inactives show top-dose activity change, negative = inhibition, hits mostly inhibitors; hit rate 5.9% among 310,000; AID 504832; note: potency is the fitted concentration of half-maximal effect
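Read-out is firefly luciferase luminescence from an integrated reporter in P. falciparum, so falling signal marks reduced parasite growth. Infected erythrocytes were at 2% hematocrit and 0.1% parasitemia (final) in Albumax-supplemented RPMI 1640.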
FBPA Giardia inh = inhibitors of Giardia lamblia fructose-1,6-bisphosphate aldolase; A8B2U2; hit rate 0.71% among 290,000; purified Giardia FBPA; AID 2451; Potency, µM (series often up to 59.6 µM), for inactives: at the highest dose activity, negative = inhibition, hits mostly inhibitors; note: potency is the fitted concentration of half-maximal effect; nearly all actives have a fitted effect of over 55% in size
Target sequence (A8B2U2 whole entry, looked up): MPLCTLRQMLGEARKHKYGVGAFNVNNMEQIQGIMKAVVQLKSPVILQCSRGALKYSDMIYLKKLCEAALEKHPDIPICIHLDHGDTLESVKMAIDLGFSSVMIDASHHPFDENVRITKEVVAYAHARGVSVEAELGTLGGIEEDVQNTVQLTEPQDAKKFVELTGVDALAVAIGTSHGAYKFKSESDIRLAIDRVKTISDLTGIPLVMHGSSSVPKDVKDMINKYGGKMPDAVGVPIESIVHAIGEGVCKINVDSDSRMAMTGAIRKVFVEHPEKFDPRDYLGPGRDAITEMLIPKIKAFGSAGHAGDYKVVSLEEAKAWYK
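40 nM FBPA preincubated 10 min at RT with compound (up to 57.5 uM final), then substrate plus GAPDH/TPI/NAD/arsenate coupling and diaphorase/resazurin added. Fluorescence read after 20 min at RT, 525/598 nm.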
HCMV antiviral = blocks human cytomegalovirus replication; HFF cells, HCMV-luciferase reporter, 72 h; stronger effect = lower value; hit rate 4.5% among 410,000; activity change, negative = inhibition, % at 57.5 µM; in the data active = activity change below about -60%; inconclusive = no clear call, values can overlap the other calls; inactive = above about -39%
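Inhibition of viral replication was scored as loss of reporter luminescence in HFFs infected with HCMV-luciferase (MOI 1 PFU/cell) for 72 h; compounds tested at 2 doses, normalized to buffer and Salinomycin controls.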
The depositor's hits bear a star; ? = inconclusive; nt = no result given; + = active, no number. Sampled rows, rich in hits. Any-hit rate of the full collection: about 14%. Unless noted, calls come from the whole dose curve; as a rule, active = well fitted curve in the direction sought with a large enough effect; inconclusive = small, poorly fitted or top-dose-only effect, or another doubt; inactive = no such curve, though single readings can be large; an effect the other way counts as inactive or inconclusive. % is set by controls: 0 for no effect and ±100 for the full control effect.

SMILES	Sm TGR inh	Pf growth 96h	Pf growth 48h	FBPA Giardia inh	HCMV antiviral
COc1cccc(N=C(N)N=C(N)N)c1	-2%	?	0%	9%	4
CCOC(=O)C1(CCOc2ccccc2)CCN(CC(O)CO)CC1 (stereo unspecified)	8%	?	?	7%	50
COc1ccc([C@H]2CC(=O)C=C(c3cccc(C(C)C)c3)C2)cc1OC	-2%	?	?	nt	-27
COc1ccccc1N(C(=O)c1snc(C(N)=O)c1N)C(C(=O)NCc1ccccc1)c1ccc(O)cc1 (stereo unspecified)	2%	-20%	?	-4%	40
COc1ccccc1Nc1c2c(nc3ccc(NC(=O)/C=C/c4cccc(OC)c4OC)cc13)CCCC2	0%	nt	nt	nt	-99*
O=C(CCCn1c(SCC(=O)NCC2CCCO2)nc2ccccc2c1=O)NCc1ccccc1 (stereo unspecified)	0%	9.3µM*	nt	1%	1
O=C(CSc1nc(-c2ccccc2)cc(C(F)(F)F)n1)NCc1ccco1	22%	nt	-12%	2%	14
CCCC(C)NC(=O)c1cc(S(=O)(=O)N2CCCCCC2)ccc1OC (stereo unspecified)	-2%	?	?	nt	-7
COc1cccc(NCc2ccc([N+](=O)[O-])s2)c1	-15%	0.33µM*	-27%	-21%	30
CC1CCN(CC(=O)Nc2cccc(C(=O)Nc3cccc(C(F)(F)F)c3)c2)CC1	0%	0.93µM*	1.3µM*	2%	-8
CC1(C)CC(=O)C2=C(C1)Oc1ncn(Cc3ccco3)c(=N)c1C2c1ccccc1 (stereo unspecified)	0%	6.6µM*	?	2%	-36
CC1CCCC(NCC(O)COC(c2ccc(F)cc2)c2ccc(F)cc2)C1C (stereo unspecified)	21%	?	?	?	-97*
Cc1cccc([C@@H]2[C@@H]3C(=O)N(Cc4ccccc4)C(=O)[C@@H]3[C@]3(Cc4ccc(Cl)cc4)C(=O)N(c4ccc(Br)cc4)C(=O)N23)c1	-10%	8.3µM*	?	-10%	-17
Cc1cccc(OCC(O)Cn2c(NCCCOC(C)C)nc3c2c(=O)[nH]c(=O)n3C)c1 (stereo unspecified)	7%	?	?	5%	19
Nc1sc2c(c1C(=O)NC1CCS(=O)(=O)C1)CCCC2 (stereo unspecified)	22µM*	-19%	-7%	?	15
O=c1cc(N2CCc3ccccc3C2)[nH]c(=O)n1-c1ccc(Cl)cc1	3%	-19%	51%	11%	3
Cc1[nH]n(-c2ccccc2)c(=O)c1C(C[N+](=O)[O-])c1ccc(Cl)cc1 (stereo unspecified)	1.6µM*	?	-13%	?	?
CC(=NNc1cc(C)c2cc(C)ccc2n1)c1ccccn1	nt	nt	nt	nt	-100*
CCN1CCN(c2ccc(NC(=O)c3ccc4c(c3)[nH]c(=O)n4Cc3ccc(OC)cc3)cc2)CC1	-9%	10µM*	?	6%	?
CCC[C@H]1[C@@H](NS(=O)(=O)c2ccc(OC)cc2)CC[C@@]23CCCN2C(=O)CCC[C@@H]13	nt	nt	nt	nt	-25
Cc1ccc(-c2csc(N3CCN(c4cc5c(cc4Cl)nc(-c4ccncc4)n5CCN4CCCCC4)CC3)n2)cc1	6%	3.3µM*	?	?	-1
CNC(=O)Nc1ccc(C(=O)N/N=C\C23CC[C@@H](O)CC2(O)CC[C@@H]2[C@@H]3CCC3(C)C(C4=CC(=O)OC4)CCC23O)cc1 (stereo partly specified)	-16%	-16%	-12%	-6%	-23
Cc1nn(-c2ccccc2)c(Cl)c1CN(C(=O)CCl)c1ccc(Cl)cc1	2µM*	?	-17%	3%	-99*
Cn1c(=O)n(C)c2cc(N3CCCCC3)c(NC(=O)c3c(F)cccc3F)cc21	-1%	nt	nt	nt	-1
Cc1cccc(N2CC34C=CC(O3)C(C(=O)O)C4C2=O)c1 (stereo unspecified)	4%	13%	28%	5%	-24
SMILES	Sm TGR inh	Pf growth 96h	Pf growth 48h	FBPA Giardia inh	HCMV antiviral
Cc1ncc(CN2CCC(C(=O)Nc3ccc(-n4cccn4)cc3)CC2)s1	-17%	9%	1µM*	3%	8
O=C(CSc1ccc(-c2ccco2)nn1)NCc1ccc(Cl)cc1	16µM*	?	5%	-5%	8
CNCCCOc1ccc(C(C)(C)c2ccccc2)cc1	-19%	9.3µM*	nt	?	nt
COc1cc(/C=N/n2c(-c3ccccc3)n[nH]c2=S)cc(OC)c1O	32µM*	-25%	11%	-15%	-18
CN(NC(=O)/C=C/C(=O)O)c1ncc(C(F)(F)F)cc1Cl	20µM*	-24%	?	0%	3
CC(C)CN(C(=O)COC(=O)CNC(=O)c1ccccc1)c1c(N)n(Cc2ccccc2)c(=O)[nH]c1=O	-1%	2%	23%	nt	2
